The test concerns Trichoderma virens ATCC 9645. The test can be described thus: growth yield (OD600) relative to untreated control; higher = less growth inhibition. Conditions: compound concentration: 100 uM. An outline of the steps: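 Spores of Trichoderma virens ATCC 9645, taken from potato dextrose agar plates grown for 7 days, were suspended at 15,000 spores ml^−1 in potato dextrose broth. In 96-well plates, 100 μl aliquots held library compounds at 100 μM final, either alone or together with a biocide at 200 ng ml^−1, and were grown at 30 °C. A BioTek EL800 read OD600 at 40 h and 72 h. Growth values are given relative to the control lacking both agents and are means of duplicate screens.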

Molecules are shown by their SMILES. Structures can show the parent of a compound that is named as a salt. ± gives the standard error. The whole screen tested about 1,300 compounds, of which about 75 (6%) showed an effect of 50% or more. Many of the other results were omitted from the sample, so strong results are more common in it than they were.

In the case of `Oc1c(I)cc(Cl)c2cccnc12` [Clioquinol], the growth yield runs as follows: (40 h) 18.3 ± 7.8%; (72 h) 12.9 ± 5.3%.
Take `CCCc1nc(C(C)(C)O)c(C(=O)O)n1Cc1ccc(-c2ccccc2-c2nnn[nH]2)cc1` [Olmesartan]: the growth yield reads like this: (40 h) 100 ± 3.2%; (72 h) 99.8 ± 2.9%.
Regarding `O=C(NCC(O)CO)c1c(I)c(C(=O)NCC(O)CO)c(I)c(N(CCO)C(=O)CO)c1I` (stereo unspecified) [Ioversol], the growth yield reads like this: (40 h) 101 ± 5.4%; (72 h) 98.1 ± 2.8%.
The matching figures for `NCCNCCNCCNCCN` [Tetraethylenepentamine pentahydrochloride]: 103 ± 2.5% and 99.8 ± 2.9%.
As for `CCCC(=O)Nc1ncnc2c1ncn2[C@@H]1O[C@@H]2COP(=O)(O)O[C@H]2[C@H]1OC(=O)CCC` [Bucladesine sodium salt], the growth yield was determined as 97.69 ± 0.79% (40 h) and 97.75 ± 0.42% (72 h).
The matching figures for `CCCCc1ccc2[nH]c(NC(=O)OC)nc2c1` [Parbendazole]: 53.4 ± 1.9% and 95.9 ± 10%.
On to `CC(C(=O)O)c1ccc(-c2ccccc2)c(F)c1` (stereo unspecified) [Flurbiprofen], for which the growth yield (40 h) is 72.9 ± 3% and the growth yield (72 h) amounted to 86.5 ± 3.9%.
For the molecule `CCOC1O[C@H]([C@@H](COCc2ccccc2)OCc2ccccc2)[C@H](OCc2ccccc2)[C@H]1O` (stereo partly specified) [Tribenoside], the growth yield amounted to 90.2 ± 6% (40 h) and 87.2 ± 6.2% (72 h).
`CC(=O)N(CC(O)CO)c1c(I)c(C(=O)NCC(O)CO)c(I)c(C(=O)NCC(O)CO)c1I` (stereo unspecified) [Iohexol]: the growth yield is, setting by setting: (40 h) 103 ± 1.3%; (72 h) 106 ± 1.1%.
The matching figures for `COC(=O)C1=C(C)NC(C)=C(C(=O)OC)C1c1ccccc1[N+](=O)[O-]` [Nifedipine]: 44.2 ± 1.3% and 53.1 ± 1.1%.
The matching figures for `C=CC[N@@+]12CC[C@@]34c5ccccc5N5/C=C6/[C@H]7C[C@H]8[C@@]9(CC[N@@+]8(CC=C)C/C7=C/CO)c7ccccc7N(/C=C(/[C@@H](C[C@@H]31)/C(=C\CO)C2)[C@H]54)[C@@H]69` [Alcuronium chloride]: 66.1 ± 7.6% and 65.8 ± 5.3%.
For `CC(C)(C)CC(C)(C)c1ccc(OCCOCC[N+](C)(C)Cc2ccccc2)cc1` [Benzethonium chloride] the same measures were 1.75 ± 0.16% and 1.78 ± 0.1%.
In turn, `COc1ccc2[nH]cc(CCNC(C)=O)c2c1` [Melatonin] returned a growth yield (40 h) of 101% and a growth yield (72 h) of 97.3%.
The matching figures for `CCOC(=O)C1=C(C)NC(C)=C(C(=O)OC)C1c1cccc([N+](=O)[O-])c1` (stereo unspecified) [Nitrendipine]: 85.6 ± 1.1% and 89.9 ± 3.7%.
The matching figures for `CN(C)[C@@H]1C(O)=C(C(N)=O)C(=O)[C@@]2(O)C(O)=C3C(=O)c4c(O)cccc4[C@@](C)(O)[C@H]3C[C@@H]12` [Tetracycline hydrochloride]: 95.9% and 76.2 ± 15%.
Take `OCCN1CCN(CC/C=C2/c3ccccc3Sc3ccc(Cl)cc32)CC1` [Zuclopenthixol dihydrochloride]: the growth yield by setting is: (40 h) 15.1 ± 1.8%; (72 h) 60.4 ± 5.7%.
Regarding `CN(C)CCOC(c1ccccc1)c1ccccc1` [Diphenhydramine hydrochloride], the growth yield (40 h) was found to be 99.9 ± 5.2% and the growth yield (72 h) turned out to be 99.4 ± 3.1%.
On to `CCCCOC(=O)c1ccc(O)cc1` [Butylparaben], for which the growth yield stood at 46.4 ± 2.2% (40 h) and 49.5 ± 0.84% (72 h).
For `CCOC(=O)[C@@](C)(N)Cc1ccc(O)c(O)c1` [Methyldopate hydrochloride] the same measures were 104 ± 5.2% and 97.85 ± 0.94%.
`OCCN1CCN(CCCN2c3ccccc3Sc3ccc(C(F)(F)F)cc32)CC1` [Fluphenazine dihydrochloride]: the growth yield reads like this: (40 h) 44 ± 6.2%; (72 h) 90.3 ± 8.9%.
The matching figures for `CC1=C(CC(=O)O)c2cc(F)ccc2/C1=C\c1ccc([S+](C)[O-])cc1` (stereo not drawn) [Sulindac]: 90.1 ± 1.1% and 86.31 ± 0.73%.
The matching figures for `CCCCNc1ccc(C(=O)OCCN(C)C)cc1`: 99.752 ± 2.2e-14% and 102 ± 3.4%.
As for `C#C[C@]1(O)CC[C@H]2[C@@H]3[C@H](C)CC4=C(CCC(=O)C4)[C@H]3CC[C@@]21C` [Tibolone], the growth yield is 88.31 ± 0.64% (40 h) and 90.72 ± 0.1% (72 h).
With `CC[C@]12CCCN3CCc4c(n(c5ccccc45)[C@@](O)(C(=O)OC)C1)[C@@H]32` [Vincamine], the growth yield is, setting by setting: (40 h) 97.37 ± 0.16%; (72 h) 95.3 ± 1.4%.
Regarding `CCCCCCNC(=O)n1cc(F)c(=O)[nH]c1=O` [Carmofur], the growth yield came to 16.4 ± 0.48% (40 h) and 33.1 ± 5.5% (72 h).
For `CN(C)c1ccc(O)c2c1C[C@H]1C[C@H]3[C@H](N(C)C)C(O)=C(C(N)=O)C(=O)[C@@]3(O)C(O)=C1C2=O` [Minocycline hydrochloride] the same measures were 95.3 ± 0.64% and 97.4 ± 2%.
Turning to `CN(C)CCn1nnnc1SCC1=C(C(=O)O)N2C(=O)[C@@H](NC(=O)Cc3csc(N)n3)[C@H]2SC1` [Cefotiam hydrochloride], the growth yield was determined as 102 ± 1.4% (40 h) and 102.2 ± 0.73% (72 h).
For `O=C1c2cccc3c2[C@H](CCC3)CN1[C@@H]1CN2CCC1CC2` [Palonosetron hydrochloride] the same measures were 103 ± 6% and 99 ± 4.2%.
With `CCCCC(C)(O)C/C=C/[C@H]1[C@H](O)CC(=O)[C@@H]1CCCCCCC(=O)OC` (mixture of isomers) [Misoprostol], the growth yield by setting is: (40 h) 105 ± 1.3%; (72 h) 109 ± 4.1%.
For `CCCCC(CC)CN1CN(CC(CC)CCCC)CC(C)(N)C1` (stereo unspecified) [Hexetidine] the same measures were 105 ± 3.2% and 118 ± 6.3%.
For `CCOC(=O)C1=C(C)NC(C)=C(C(=O)OC)C1c1cccc(Cl)c1Cl` (stereo unspecified) [Felodipine] the same measures were 92.8% and 94.2%.
The matching figures for `CCCCc1ncc(/C=C(\Cc2cccs2)C(=O)O)n1Cc1ccc(C(=O)O)cc1` [Eprosartan mesylate]: 98.3 ± 5.6% and 94.08 ± 0.94%.
As for `C[C@@H]1C[C@H]2[C@@H]3C[C@H](F)C4=CC(=O)C=C[C@]4(C)[C@@]3(Cl)[C@@H](O)C[C@]2(C)[C@H]1C(=O)COC(=O)C(C)(C)C` [Clocortolone pivalate], the growth yield is, setting by setting: (40 h) 107 ± 4%; (72 h) 100 ± 5.7%.

These data come from the supplement of paper PMC8007513.
